Assay results reported in the supplement of paper PMC9950053.
Counter-ions that a name gives are not always drawn.

What follows are molecules tested on Danio rerio larvae (5 dpf) (assay: startle (activity period 16 minus period 15, 20-s interval sound) minus DMSO control (percentage points); higher = stronger startle response than DMSO larvae). Conditions: 10 µM; exposure time: 3 h pre-incubation + 3 h imaging.
Protocol: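 Wild-type 5 dpf zebrafish larvae (n=48 per drug, 96-well plates, 28.5 °C) were exposed to Tocris FDA-approved library compounds at 10 µM (0.1% DMSO) for 3 h before and 3 h during imaging. Images were taken every 6 s during visual and acoustic stimuli, and larvae were tracked with Z-LaP Tracker. Each measure is the treated-group mean minus the DMSO control mean (n=844), in percentage points. This mapping covers compounds with 5-character plate codes.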
`COc1ccc(C(CN(C)C)C2(O)CCCCC2)cc1` (stereo unspecified) [Venlafaxine hydrochloride] was tested, and the startle was -6.7.
